# Biological target: Fibroblast growth factor 2 (Homo sapiens) (UniProt P09038)
# Experiment: FGF2 binders on small-molecule microarrays, primary screen, biochemical, small-molecule microarray, 635/667 nm fluorescence (AID 1133)
# Details: small-molecule microarray binding, FGF2, fluorescence 635/667; higher = more signal
# Chain of Fibroblast growth factor 2 (Homo sapiens) (P09038 whole entry, looked up): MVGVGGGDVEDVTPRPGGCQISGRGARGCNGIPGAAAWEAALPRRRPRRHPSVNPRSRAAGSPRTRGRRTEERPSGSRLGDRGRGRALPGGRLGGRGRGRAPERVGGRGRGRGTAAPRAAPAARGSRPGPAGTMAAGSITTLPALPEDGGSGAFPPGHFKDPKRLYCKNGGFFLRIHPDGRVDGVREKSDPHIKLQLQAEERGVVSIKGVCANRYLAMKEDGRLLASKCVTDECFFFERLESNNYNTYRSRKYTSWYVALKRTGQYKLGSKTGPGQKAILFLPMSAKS
row,Structure (SMILES),composite z-score
1,C=CC[C@]1(C(=O)NCC(O)CO)N=C(c2ccc(OCCCO)cc2)O[C@H]1c1ccccc1CN=[N+]=[N-] (some centres undefined),0.785
2,C[C@]1(C(=O)NC2CC2)c2ccccc2C(=O)N(Cc2cc(F)cc(C(F)(F)F)c2)[C@H]1c1ccc(CO)cc1,-0.785
3,CC(C)N1CC=CC23O[C@@H]4/C=C\CCCOC(=O)C4[C@H]2C(=O)N(C(C)CO)[C@@H]3C1=O (some centres undefined),-1.31
4,CCOC(=O)C[C@H]1[C@H](OC(=O)c2ccccc2-c2ccccc2)[C@@H](NC(=O)CC(C)C)c2cc(OCCCO)ccc2N1C(=O)c1ccccc1,0.583
5,CN(C)CCCCNC(=O)[C@H]1C[C@H]2C(=O)N[C@@H](CCCCN(C)C)C(=O)N2[C@H]1c1ccc(O)cc1,0.988
6,CC(CO)N1C(=O)[C@@H]2[C@H]3C(=O)OCC=C[C@H]3OC23C=CCN(c2ccc4ccccc4c2)C(=O)[C@@H]13 (some centres undefined),-1.55
7,CC(C)N1C(=O)[C@@]2(Cc3ccccc31)c1ccccc1C(=O)N(Cc1ccccc1)[C@H]2c1ccc(CO)cc1,0.203
8,CCOC(=O)C1=CC[C@@H](c2ccccc2)N(S(=O)(=O)c2ccc(C)cc2)[C@@H]1C#N,-0.501
9,COc1ccc([Si](C)(C)[C@@H]2[C@@H](CC(=O)N(CCO)Cc3ccccc3)O[C@]3(C(=O)N(Cc4cccc(I)c4)c4ccccc43)[C@H]2C)cc1,1.68
10,CO[C@H]1O[C@H](CO)[C@@H](OC(=O)CCc2ccccc2)[C@@H]2OC(=O)[C@@H](Cc3ccc4ccccc4c3)C/C=C/C[C@H](Cc3ccc4ccccc4c3)C(=O)O[C@@H]12,-0.512
11,O=C1O[C@H](c2ccccc2)[C@H](c2ccccc2)N2[C@H]1[C@@H](C(=O)O)[C@]1(C(=O)Nc3ccccc31)[C@H]2c1ccc(OCCO)cc1,0.293
12,O=C1c2ccccc2[C@@]2(Cc3ccccc3N(CC(F)(F)F)C2=O)[C@H](c2ccc(CO)cc2)N1Cc1ccccc1,1.4
13,COCCCNC(=O)[C@@]1(Cc2ccccc2I)c2ccccc2C(=O)N(C2CCCCC2)[C@H]1c1ccc(CO)cc1,1.29
14,COCCOC(=O)N1C(=O)[C@@]2(c3cc(C#CC4(O)CCCCCC4)ccc31)[C@H](C(N)=O)[C@H]1C(=O)O[C@H](c3ccccc3)[C@H](c3ccccc3)N1[C@@H]2c1ccc(OCCO)cc1,0.888
15,CCCNC(=O)[C@@]1(Sc2ccc(C)cc2)CC(=O)N(Cc2cc(C(F)(F)F)cc(C(F)(F)F)c2)[C@@H]1c1ccc(CO)cc1,-0.375
16,C=C(CCCC)/C(=C/C[C@@H](OC(C)=O)c1cccc(OCCO)c1)c1cc(C(=O)OC)ccc1OC,0.0923
17,Cc1cccc([C@H]2C[C@H]3C(Br)=C[C@@]2(CO)C(=O)[C@]32CO2)c1,-0.117
18,CCCCN1CC=CC23O[C@@H]4/C=C\CCCOC(=O)C4[C@H]2C(=O)N(CCCCCCO)[C@@H]3C1=O (some centres undefined),-0.621
19,C=CCNC(=O)[C@@H]1[C@H]2C(=O)O[C@H](c3ccccc3)[C@H](c3ccccc3)N2[C@H](c2ccc(OCCO)cc2)[C@@]12C(=O)N(C(=O)OCCOC)c1ccccc12,1.26
20,COc1ccc(C(=O)Nc2ccc(CN3C(=O)[C@]4(O[C@H](CC(=O)N(CCO)Cc5ccccc5)[C@@H]([Si](C)(C)c5ccc(OC)cc5)[C@@H]4C)c4ccccc43)cc2)cc1,1.31
21,COC(=O)Cn1c(C(=O)N(C)C)cc2c1C[C@H]1CN(C(=O)c3ccccc3)[C@@](Cc3ccccc3)(C(=O)OC)[C@@H]21,0.179
22,CO[C@H]1O[C@H](CO)[C@@H](OC(=O)Nc2cccc(F)c2)[C@H](OC(=O)Nc2ccc3c(c2)OCO3)[C@@H]1OC(=O)Nc1ccc2c(c1)OCO2,0.217
23,COC(=O)[C@@]1(Cc2ccc(F)cc2)[C@H]2c3cc(C(=O)N(C)C)n(Cc4cccc5ccccc45)c3C[C@H]2CN1C(=O)c1ccccc1,-0.617
24,CCOC(=O)C[C@H]1[C@H](OC(=O)Cc2ccc3c(c2)OCO3)[C@@H](NC(=O)CC(C)C)c2cc(OCCCO)ccc2N1C(=O)c1ccc2ccccc2n1,1.28
25,O=C1O[C@H](c2ccccc2)[C@H](c2ccccc2)N2[C@H]1[C@@H](C(=O)N1CCN(c3ncccn3)CC1)[C@]1(C(=O)Nc3ccc(C#CC4(O)CCCCCC4)cc31)[C@H]2c1ccc(O)cc1,0.89
26,COC(=O)C[C@H]1O[C@]2(C(=O)N(C)c3ccccc32)[C@@H](C)[C@@H]1[Si](C)(C)c1ccccc1,0.856

# System: not listed separately
# Experiment: mitochondrial membrane potential change in A549 cells, profiling panel, cell-based, JC-1 fluorescence, basal, 24 h, 100 nL (AID 1138);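 also: A549 lung adenocarcinoma cells under basal conditions with no added stimulus; test concentration not given here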
# Details: higher = more signal
row,Structure (SMILES),z-score
1,CCCC[C@@H](O)C1=C(C)Cn2c(=O)n(-c3ccccc3)c(=O)n2[C@H]1CO,2.01
2,CCOC(=O)C[C@H]1[C@H](OC(=O)c2cc3ccccc3oc2=O)[C@@H](NC(=O)Cc2ccc(OC)cc2)c2cc(OCCCO)ccc2N1C(=O)Cc1ccc(OC)cc1,-0.202
3,COC(=O)C1=CC(CCCO)=CC(c2ccc(CN3CCCC3)cc2)N(C)C=C1C(=O)OC (centres undefined),0.915
4,CCOC(=O)C[C@H]1[C@H](OC(=O)c2ccc(-c3ccccc3)cc2)[C@@H](NC(=O)c2ccc(-c3ccccc3)cc2)c2cc(OCCCO)ccc2N1C(=O)c1ccccc1,0.392
5,COc1ccc(C(=O)Nc2cccc(CN3C(=O)[C@]4(O[C@H](CC(=O)N(CCO)Cc5ccccc5)[C@@H]([Si](C)(C)c5ccc(OC)cc5)[C@@H]4C)c4ccccc43)c2)cc1,-0.0253
6,O=C(N1CCOCC1)[C@]1(CCS(=O)(=O)c2ccccc2)N=C(c2ccc(OCCCO)cc2)O[C@@H]1c1ccccc1,1.1
7,CC(C)c1ccc(NN2C(C(O)c3ccccc3)C=CC3C(=O)N(c4ccccc4)C(=O)C32)cc1 (centres undefined),0.266
8,COc1ccc([Si](C)(C)[C@H]2[C@H](CC(=O)N3CCC[C@H]3CO)O[C@@]3(C(=O)N(C)c4c(Br)cc(C)cc43)[C@@H]2C)cc1,-0.0282
9,COCCCNC(=O)[C@]1(Cc2ccccc2N=[N+]=[N-])N=C(c2ccc(OCCCO)cc2)O[C@@H]1c1ccccc1,2.2
10,[N-]=[N+]=NCc1ccccc1[C@H]1OC(c2ccc(OCCCO)cc2)=N[C@@]1(Cc1ccccc1N=[N+]=[N-])C(N)=O,0.145
11,C=CC[C@]1(C(=O)NCC(O)CO)N=C(c2ccc(OCCCO)cc2)O[C@H]1c1ccccc1CN=[N+]=[N-] (some centres undefined),0.895
12,C[C@]1(C(=O)NC2CC2)c2ccccc2C(=O)N(Cc2cc(F)cc(C(F)(F)F)c2)[C@H]1c1ccc(CO)cc1,-0.057
13,CC(C)N1CC=CC23O[C@@H]4/C=C\CCCOC(=O)C4[C@H]2C(=O)N(C(C)CO)[C@@H]3C1=O (some centres undefined),0.0728
14,CCOC(=O)C[C@H]1[C@H](OC(=O)c2ccccc2-c2ccccc2)[C@@H](NC(=O)CC(C)C)c2cc(OCCCO)ccc2N1C(=O)c1ccccc1,-0.154
15,CN(C)CCCCNC(=O)[C@H]1C[C@H]2C(=O)N[C@@H](CCCCN(C)C)C(=O)N2[C@H]1c1ccc(O)cc1,-0.0458
16,CC(CO)N1C(=O)[C@@H]2[C@H]3C(=O)OCC=C[C@H]3OC23C=CCN(c2ccc4ccccc4c2)C(=O)[C@@H]13 (some centres undefined),0.599
17,CC(C)N1C(=O)[C@@]2(Cc3ccccc31)c1ccccc1C(=O)N(Cc1ccccc1)[C@H]2c1ccc(CO)cc1,0.591

row,Structure (SMILES),z-score
1,CCOC(=O)C1=CC[C@@H](c2ccccc2)N(S(=O)(=O)c2ccc(C)cc2)[C@@H]1C#N,0.215
2,COc1ccc([Si](C)(C)[C@@H]2[C@@H](CC(=O)N(CCO)Cc3ccccc3)O[C@]3(C(=O)N(Cc4cccc(I)c4)c4ccccc43)[C@H]2C)cc1,-0.781
3,CO[C@H]1O[C@H](CO)[C@@H](OC(=O)CCc2ccccc2)[C@@H]2OC(=O)[C@@H](Cc3ccc4ccccc4c3)C/C=C/C[C@H](Cc3ccc4ccccc4c3)C(=O)O[C@@H]12,1.98
4,O=C1O[C@H](c2ccccc2)[C@H](c2ccccc2)N2[C@H]1[C@@H](C(=O)O)[C@]1(C(=O)Nc3ccccc31)[C@H]2c1ccc(OCCO)cc1,0.209
5,O=C1c2ccccc2[C@@]2(Cc3ccccc3N(CC(F)(F)F)C2=O)[C@H](c2ccc(CO)cc2)N1Cc1ccccc1,-0.772
6,COCCCNC(=O)[C@@]1(Cc2ccccc2I)c2ccccc2C(=O)N(C2CCCCC2)[C@H]1c1ccc(CO)cc1,0.438
7,COCCOC(=O)N1C(=O)[C@@]2(c3cc(C#CC4(O)CCCCCC4)ccc31)[C@H](C(N)=O)[C@H]1C(=O)O[C@H](c3ccccc3)[C@H](c3ccccc3)N1[C@@H]2c1ccc(OCCO)cc1,-1.71
8,CCCNC(=O)[C@@]1(Sc2ccc(C)cc2)CC(=O)N(Cc2cc(C(F)(F)F)cc(C(F)(F)F)c2)[C@@H]1c1ccc(CO)cc1,-0.328
9,C=C(CCCC)/C(=C/C[C@@H](OC(C)=O)c1cccc(OCCO)c1)c1cc(C(=O)OC)ccc1OC,1.63
10,Cc1cccc([C@H]2C[C@H]3C(Br)=C[C@@]2(CO)C(=O)[C@]32CO2)c1,-0.843
11,CCCCN1CC=CC23O[C@@H]4/C=C\CCCOC(=O)C4[C@H]2C(=O)N(CCCCCCO)[C@@H]3C1=O (some centres undefined),1.56
12,C=CCNC(=O)[C@@H]1[C@H]2C(=O)O[C@H](c3ccccc3)[C@H](c3ccccc3)N2[C@H](c2ccc(OCCO)cc2)[C@@]12C(=O)N(C(=O)OCCOC)c1ccccc12,1.11
13,COc1ccc(C(=O)Nc2ccc(CN3C(=O)[C@]4(O[C@H](CC(=O)N(CCO)Cc5ccccc5)[C@@H]([Si](C)(C)c5ccc(OC)cc5)[C@@H]4C)c4ccccc43)cc2)cc1,-0.474
14,COC(=O)Cn1c(C(=O)N(C)C)cc2c1C[C@H]1CN(C(=O)c3ccccc3)[C@@](Cc3ccccc3)(C(=O)OC)[C@@H]21,0.553
15,CO[C@H]1O[C@H](CO)[C@@H](OC(=O)Nc2cccc(F)c2)[C@H](OC(=O)Nc2ccc3c(c2)OCO3)[C@@H]1OC(=O)Nc1ccc2c(c1)OCO2,-0.307
16,COC(=O)[C@@]1(Cc2ccc(F)cc2)[C@H]2c3cc(C(=O)N(C)C)n(Cc4cccc5ccccc45)c3C[C@H]2CN1C(=O)c1ccccc1,0.319
